High-throughput results as filed in PubChem BioAssay.
Marburg entry inh: qHTS for inhibitors of binding or entry into cells for Marburg Virus; Marburg virus pseudotyped entry inhibition, cell reporter; Potency, µM (highest dose often 37.8 µM), usual class: inhibitors; hit rate 1.8% among 300,000; calls by dose curve; tested in HEK293 cells
AMA1-RON2 inh: qHTS for Inhibitors of AMA1-RON; Towards Development of Antimalarial Drug Lead: Primary Screen; Plasmodium falciparum AMA1 (3D7) - RON2 peptide interaction; AlphaScreen AMA1-biotinylated RON2 peptide binding; Potency, µM (highest dose often 58.2 µM), most hits filed as inhibitors; hit rate 0.2% among 360,000; AID 720542, 2013; active means well fitted inhibition curve with a large enough effect; inconclusive means small, poorly fitted or top-dose-only effect; inactive means no such curve, though single readings can be large or run the other way; further: nearly all actives have a fitted effect of over 45% in size
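AMA1 (3D7) with his tag at 25 nM final met compounds first, then biotinylated RON2 peptide at 25 nM; detection used donor plus acceptor beads, 10 µg/mL apiece, read by AlphaScreen after 30 min at room temperature.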
LASV entry inh: qHTS for Inhibitors of binding or entry into cells for Lassa Virus; Lassa virus pseudotype entry inhibition, cell reporter; Potency, µM (titrated, usually from 37.9 µM), hits mostly inhibitors; hit rate 1.2% among 300,000; AID 540256, 2011; calls by dose curve; tested in HEK293 cells; further: nearly all actives have a fitted effect of over 50% in size
CHX counter: Cycloheximide Counterscreen for Small Molecule Inhibitors of Shiga Toxin; cell reporter, cycloheximide protein synthesis inhibition counterscreen; max response, %; hit rate 12% among 300,000; in the data active means max response mostly above about 13%, no sharp cut-off; inactive means mostly below about 14%; further: read at 38.3 µM for the half of the compounds with a filed dose
Shiga inhibitor: A qHTS for Small Molecule Inhibitors of Shiga Toxin. Vero cells, Shiga toxin protein synthesis inhibition reporter. inhibition, % at 38.7 µM. hit rate 9.2% among 290,000; in the data active means inhibition mostly above about 28%, no sharp cut-off; inactive means mostly below about 43%
A number is an active result; 0 = inactive; ? = inconclusive; - = no result given; [ ] = dose if it differs, or a comment. The sample as a whole holds a higher share of hits than the screen did.

SMILES	Marburg entry inh	AMA1-RON2 inh	LASV entry inh	CHX counter	Shiga inhibitor
Fc1ccccc1Nc1nc(-c2ccncc2)nc2ccccc12	?	0	?	0	0
CC(=O)Oc1ccc2c(=O)c(-c3nc4ccccc4s3)coc2c1	?	0	0	60	95
CC(=O)c1ccc(N(C(=O)Cn2nnc3ccccc32)C(C(=O)NCc2ccccc2)c2ccccn2)cc1 (stereo not drawn)	?	0	0	47.4	76.4
CNC(=O)c1ccc(-c2ccccc2)s1	?	0	?	34	69
CCn1c(SCC(=O)c2ccc(F)cc2)nnc1-c1ccoc1C	0	0	0	30.3	0
CCOC(=O)N1CCN(CC(=O)Nc2ccc(Oc3ccccc3)cc2)CC1	0	0	0.56µM	0	0
Cc1ccc(O)c(NS(=O)(=O)c2cccc3nsnc23)c1	0	0	0	14	0
CCN1C(=O)c2cccc3c(NC(=O)c4ccc5c(c4)OCCO5)ccc1c23	0	0	0	13.3	0
Nc1c2c(nc3ccccc13)N(C1CCCCC1)CC2	10µM	0	0	0	0
CCn1c(C)c(/C=N/Nc2nc3ccccc3s2)c2ccccc21	?	0	?	61	105
Cc1cccc(NC(=O)Nc2cnccn2)c1	-	0	-	0	0
O=C(Cc1ccccc1)Nc1ccc(N2CCCCC2)cc1	0	0	0	31.3	82.6
COc1ccc(/C=N/N2CCN(C3c4ccccc4-c4ccccc43)CC2)cc1O	?	0	0	0	0
CCOC(=O)CN1NC2(CCC(C(C)(C)C)CC2)NC1=S (stereo not drawn)	0	0	0	0	0
Cc1ccccc1-c1noc(-c2ccccc2C(=O)NCC2CCCO2)n1 (stereo not drawn)	-	0	-	0	0
CCOc1cc(CNc2ccc(N3CCCCC3)cc2)cc(Br)c1OCC(=O)NC(C)(C)C	0	20µM	0	14	0
Cc1cc(C)cc(-n2c(C)cc(C(=O)C(=O)Nc3nnc(C)s3)c2C)c1	0	-	0	-	-
O=C(NNc1nc2ccccc2o1)c1ccccc1	?	0	?	30	56
COc1cccc(N=Nc2c(N)[nH][nH]c2=O)c1	0	0	?	55	59
Cc1ccc2oc(-c3ccc(C)c(NC(=S)NC(=O)c4cccs4)c3)nc2c1	-	0	-	45	10
N#Cc1cnc(NOCc2ccc(Cl)cc2)nc1	0	0	0	0	0
CC(C)(C)OC(=O)N1CCC(c2c(C(=O)N3CCN(C4CCCCC4)CC3)cnn2-c2ccc(F)cc2)CC1	0	0	?	0	0
COc1ccc(SCC(=O)c2cc(C)c(OC(=S)N(C)C)c(C)c2)cc1	0	0	?	48	0
COc1ccc(-c2nnc3sc(-c4ccco4)nn23)cc1OC	0	0	0	0	0
CN(C(=O)C1CCOC1)c1nnc(-c2ccccn2)s1 (stereo not drawn)	0	0	?	30	86
SMILES	Marburg entry inh	AMA1-RON2 inh	LASV entry inh	CHX counter	Shiga inhibitor
CCOC(=O)c1ccc(NC(=S)N(CCCN2CCN(CC)CC2)Cc2cccs2)cc1	10µM	0	10µM	0	0
Cc1c(C(=O)NCc2ccc(F)cc2)oc2ccc(S(=O)(=O)N3CCOCC3)cc12	?	0	-	0	0
O=c1cnn(Cc2ccc(F)cc2)c2ccccc12	0	0	0	0	0
CCOc1ccc(Oc2ccc(C(F)(F)F)cc2NC(=O)C2=COCCO2)cc1	-	0	-	-	-
CCC1CCCCN1C(=O)CCc1nnc(C2CCCCC2)o1 (stereo not drawn)	?	0	0	47	66
S=C(Nc1ccc2c(c1)OCCO2)Nc1ccccc1Cl	0	0	0	32.7	48.0
Cc1c(NC(=S)NC(=O)c2cc3ccccc3o2)cccc1C(=O)O	-	0	-	54	76
Cc1ccc(NC(=O)c2ccc3c(=O)n4c(nc3c2)CCC4)cc1F	-	0	-	-	-
CC(C)CN1CCN(Cc2cnc(-c3ccc(Cl)cc3)nc2)CC1CCO (stereo not drawn)	-	0	-	13	0
CCOc1ccc(C2C(C(=O)OC)=CN(C(C)c3ccccc3)C=C2C(=O)OC)cc1 (stereo not drawn)	-	0	-	0	0
Cc1cc(NC(=O)c2ccccc2)ncc1NC(=O)c1cccs1	-	0	-	40	124
Cc1ccc(CN2CCN(CC(C)C)C(CCO)C2)s1 (stereo not drawn)	?	0	?	39	82
COc1ccc(/C=N/NC(=O)c2cccc(Br)c2)cc1COc1ccccn1	0	0	0	14	0
CC(=O)Nc1cccc(NC(=O)c2ccc([N+](=O)[O-])cc2Cl)c1	0	0	0	0	0
Cc1ccc(-n2c(N)c(-c3nc4ccccc4n3C)sc2=S)cc1	?	0	0	11	0
Cc1ccc(CCNC(=O)CCCc2nnc3n(C)c(=O)c4sccc4n23)cc1	0	-	0	-	-
COc1ccc2c(c1)O/C(=C\c1ccccc1C)C2=O	0	0	0	31.2	65.7
CCCCNCc1nc2ccccc2c(=O)[nH]1	0	0	0	0	0
COc1ccc(N2CCN(C(=O)c3cc4c(=O)n(Cc5cccs5)ccc4nc3C)CC2)cc1	-	-	0	-	-
CC(C)Oc1ccc(Br)cc1C(=O)N/N=C/c1c[nH]c2ccccc12	?	0	0	0	0
CS(=O)(=O)Nc1cccc(-c2ccc3nncn3c2)c1	-	0	-	-	-
Cc1cc(Cl)ccc1NC(=O)CN1C(=O)CSc2ccc(S(=O)(=O)N(C)C)cc21	-	-	0	-	-
COc1ccc(/C=N/NC(=O)c2ccccc2O)cc1Cn1nnc2ccccc21	-	0	-	22	50
CCCCC(=O)c1ccc(O)cc1	0	0	0	15	0
CC1=CC[C@@H](C)O[C@@]2(C1)C(=O)Nc1cccc(Br)c12	0	-	?	-	-
SMILES	Marburg entry inh	AMA1-RON2 inh	LASV entry inh	CHX counter	Shiga inhibitor
COC(=O)C1=C(c2cccc(OCc3ccccc3)c2)C[C@@H]2CC[C@H]1N2C(=O)NCc1ccc(C(C)(C)C)cc1	-	0	-	-	-
COc1ccc(S(=O)(=O)N2CCN(C(c3ccccc3)c3ccccc3)CC2)cc1NC(C)=O	-	0	-	0	0
CCCN1CCC(=O)N(C(CSc2ccc(Br)cc2)CC(C)C)CC1 (stereo not drawn)	-	-	-	36.1	89.4
CCN(CC)C(=O)c1c(Cl)nc(C)c([N+](=O)[O-])c1C	?	0	0	0	0
CCOC(=O)c1c(NC(=O)/C=C/C(=O)O)sc(C)c1-c1ccc(C(C)(C)C)cc1	10µM	0	?	0	0
CC(C)c1nnc(NC(=O)c2cccc(-n3cnnn3)c2)s1	?	0	0	0	0
COc1ccc([C@H]2N[C@]3(CCCN(Cc4cccn4C)C3=O)[C@H]3C(=O)N(Cc4ccccc4)C(=O)[C@@H]23)cc1	-	0	-	-	-
CNC(=O)C1CCC(Cn2c(=O)c3sccc3n(CC(=O)NCc3ccccc3)c2=O)CC1 (stereo not drawn)	-	-	0	-	-
CCOc1ccc(-c2cccc(NS(=O)(=O)c3c(C)cc(C)cc3C)c2)nn1	-	-	0	-	-
COc1ccc(C=C(C(=O)c2ccccc2)c2ccccc2)cc1	-	0	-	-	-
COc1cc(Cl)cc(CN2CCC(CCC(=O)NC3CC3)CC2)c1OC	-	0	-	0	0
CC1(C)CC(=O)C=C(/C=C/c2ccccc2)C1	-	0	-	-	-
C=CCn1cccc(C(=O)Nc2cc(OC)cc(OC)c2)c1=O	?	0	?	26	0
